Reference: PubChem BioAssay AID1259313 (Sanford-Burnham Center for Chemical Genomics, 2017)
Out of some 340,000 compounds screened, about 8,500 (2.5%) were called active. The sample holds actives, similar compounds and a random draw of the others, so the mix is not that of the screen.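 How the source made its calls: active means melting temperature shift of at least 10% of the positive control shift, at one fixed dose; inactive means the rest.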

test system: Glutamate receptor ionotropic, NMDA 3A (GRIN3A) ligand-binding domain; assay: NR3A LBD thermal stabilization by compounds – biophysical, differential scanning fluorimetry, uHTS, primary screen (AID 1259313); details: at 25 µM, stronger effect = higher value, 0% = protein alone, 100% = glycine-bound protein

Tm shift relative to glycine control, inactive:
O=C(COC(=O)c1c(Cl)cccc1Cl)Nc1cccc(S(=O)(=O)NC2=NCCCCC2)c1 1.06%
COc1ccc(NC(=S)N2CCC(NC(=O)c3cccc(F)c3)CC2)cc1 1.82%
Cc1ccc(C(=O)N/C(=C/c2cccs2)C(=O)N2CCCCC2)cc1 -1.69%
Cc1ccc(C(=O)NNC(=O)c2ccncc2)cc1S(=O)(=O)N1CCCCC1 -0.93%
c1ccc(-c2ccc3c(c2)NC(C2Nc4cc(-c5ccccc5)ccc4O2)O3)cc1 (configuration not stated) 0.36%
COC(=O)Nc1ncc(CN2CCCCC2)s1 0.99%
COCC(C)OC(=O)c1c(N)n(CCCN2CCOCC2)c2nc3ccccc3nc12 (configuration not stated) -0.69%
Cc1cccc(N(C(=O)c2csnn2)C(C(=O)NCc2ccccc2)c2ccncc2)c1 (configuration not stated) -0.09%
Fc1ccc2nc(Nc3nc4c(s3)CCCC4)sc2c1 -1.71%
CC(C)Oc1ccc(S(=O)(=O)N2CCOCC2)cc1NC(=O)C1CCCC1 2.72%
Cc1c(C(=O)NNC(=O)c2ccncc2)oc2ccccc12 2.4%
CSc1nc2c(c(=O)[nH]1)C(c1cccc(Cl)c1Cl)CC(=O)N2 (configuration not stated) -1.69%
CCc1cc(=O)oc2cc(C)cc(OC(C)C(=O)O)c12 (configuration not stated) -0.34%
O=C(Nc1ccc(Cl)cc1)c1cccc(OC(=S)N2CCOCC2)c1 -0.47%
O=C(CSc1ccccn1)Nc1nc2c(ccc3ccccc32)s1 -2.83%
O=C(OCc1ccc(-c2ccccc2)cc1)c1cccc(O)c1 9.28%
COc1ccc(OC)c(-c2csc(NC(=O)COC(=O)C3CC3)n2)c1 -1.41%
CC(=O)Nc1ccc(C(=O)NNC(=O)CCCCC(=O)NNC(=O)c2ccc(NC(C)=O)cc2)cc1 -2.46%
Cn1c(SCC(=O)Nc2cccc(NC(=O)c3cccs3)c2)nnc1-c1ccncc1 2.57%
Cc1ccc2[nH]cc(CCNC(=O)c3ccc([N+](=O)[O-])cc3)c2c1 9.11%
N/C(=N\c1nc2ccccc2o1)NC(=O)C(Cc1ccccc1)N1C(=O)c2ccccc2C1=O (configuration not stated) -1.81%
Cc1ccc(S(=O)(=O)N(CC(=O)Nc2cccc([N+](=O)[O-])c2)Cc2ccc(Cl)cc2)cc1 3.38%
Cc1nc(N)nc(SCc2ccc([N+](=O)[O-])cc2)c1N 1.88%
Cc1cc(Cl)c(S(=O)(=O)Nc2ccc3c(c2)OCCO3)cc1OCC(N)=O 5.63%
Cc1cccc(OCCC(=O)OCc2csc(CC(=O)Nc3ccccc3C)n2)c1 -1.22%
O=S(=O)(NC1CCCCC1N1CCN(c2ccccc2F)CC1)c1ccccc1 (configuration not stated) -1.62%
Cc1cccc(NC(=O)C2CCN(C(=O)NC3CCCCC3)CC2)c1 -0.18%
CC(=O)c1cccc(NC(=S)N2CCCC2)c1 2.43%
COc1ccc(C(CNC(=O)c2cccc(NS(=O)(=O)c3ccc(C)c(F)c3)c2)N2CCCC2)cc1 (configuration not stated) -1.75%
Cc1ccc(Cc2cncc(O)c2)cc1S(=O)(=O)O 0.09%
CCS(=O)(=O)c1ccc(O)c(NC(=O)COc2ccc(Cl)cc2)c1 1.4%
COc1ccccc1N(CC(=O)N1CCCCC1)S(=O)(=O)c1ccccc1 0.84%
CCN(CC)c1ccc(C(=O)N/N=C(\C)c2cccc(OC)c2)cc1 2.58%
CCC(C)(C)n1nnnc1CN1CCN(c2nc3ccc(C)cc3cc2C#N)CC1 0.62%
CNc1nc(=O)n(C2CCCO2)cc1C (configuration not stated) -4.19%
CCOc1ccccc1Nc1nnc(SCC(=O)NCC2CCCO2)s1 (configuration not stated) 5.39%
CC(C)CN(C(=O)CN1CCN(S(=O)(=O)c2ccccc2)CC1)c1c(N)n(CC(C)C)c(=O)[nH]c1=O -2.36%
Cc1c(CCC(=O)O)c(=O)oc2c(C)c(OCc3ccccc3Cl)ccc12 0.1%
O=C(COc1ccc(S(=O)(=O)Nc2cccc(C(F)(F)F)c2)cc1)N1CCOCC1 -0.84%
Cc1cc(C)n2nc(C(=O)OC(C)C(=O)c3cc(C)c(C)cc3C)nc2n1 (configuration not stated) 1.24%
CC(Oc1ccc(Cl)cc1Cl)C(=O)/C=C/N(C)C (configuration not stated) -0.27%
CCC(=O)c1ccc(OCC(=O)Nc2ccc3nc(C)sc3c2)cc1 0.32%
Cc1cccc(Cn2c(N3CCN(c4ccccc4)CC3)nc3c2c(=O)n(C)c(=O)n3C)c1 -1.11%
Cc1ccc(S(=O)(=O)NNC(=O)Nc2cccc3ccccc23)cc1 1.46%
O=C(NNC(=O)c1ccccc1O)c1ccccc1O 2.79%
O=C(CC1C(=O)NCCN1CC(c1ccccc1)c1ccccc1)NCCc1cn[nH]c1 (configuration not stated) -1%
Cc1cccc(C(=O)Nc2nnc(Cc3c[nH]c4ccccc34)s2)c1 -7.42%
O=C(Nc1ccc(Cl)cc1)Nc1ccc(C(=O)N2CCOCC2)cc1 2.25%
CN(C)S(=O)(=O)c1ccc(C(=O)NCC2(N3CCOCC3)CCCCC2)cc1 -0.34%
CCOC(=O)c1cc(=O)c2ccc(OCc3ccccc3)cc2o1 2.08%
O=C(O)/C=C/c1ccc(OCCCF)cc1 -1.35%
CCOC(=O)[C@H]1[C@H]2COc3ccc(OC)cc3[C@@H]2N2C(=O)c3ccc(F)cc3NC(=O)[C@@]12C -0.63%
CC1(C)C=Cc2c(ccc3c2OC[C@@H](c2ccc(O)cc2O)C3)O1 8.09%
O=C(CN1CCN(c2ccc(F)cc2)CC1)Nc1cccc(C(F)(F)F)c1 -4.33%
CC(OC(=O)CNC(=O)c1cccc(F)c1)C(=O)NC1CCCCC1C (configuration not stated) -0.43%
O=C(CCNC(=O)Cn1ccc2ccccc2c1=O)NCCC1=CCCCC1 -1.72%
CC(Oc1ccc(-c2ccccc2)c(F)c1)c1ccn(S(=O)(=O)c2cccc3ccccc23)n1 (configuration not stated) 1.41%
O=[N+]([O-])c1cccc(/C=N/Nc2ncc(Br)cn2)c1 -2.79%
Cc1cccc(C(=O)Nc2ccc(Oc3cnccn3)cc2)c1 1.77%
COc1ccc(NS(=O)(=O)c2cc(C(=O)Nc3ccccc3C(=O)O)ccc2C)cc1 1.75%
CCOc1ccccc1NC(=S)C(=C([O-])c1ccc2c(c1)OCCO2)[n+]1ccc(CC)cc1 -1.27%
CCOC(=O)c1c(C)oc2cc(Sc3ccccc3)c(O)c(O)c12 1.87%
CN(CC#CCC(c1ccccc1)c1ccccc1)C(C)(C)C -1.63%
CC(C)C(C(=O)NCc1ccco1)N(CC1CCCO1)C(=O)CNS(=O)(=O)c1ccc(F)cc1 (configuration not stated) 0.85%
COCC(C)NC(=O)CSc1nc2nn(-c3ccccc3)c(=O)c-2c2n1CCCCC2 (configuration not stated) -0.39%
Cc1ccc(C)c(NC(=O)c2ccc(OC(=O)c3ccco3)cc2)c1 -0.45%
CCOc1cc(-c2cc(-c3ccc(NC(C)=O)cc3)nc(N)c2C#N)ccc1O -13.2%
CCC/C(O)=C1\C(=O)CC(C)(C)CC1=Nc1ccccc1OC -0.4%
O=C(Nc1ccc(S(=O)(=O)Nc2nccs2)cc1)c1cccc(S(=O)(=O)N2CCOCC2)c1 -7.34%
CCN(c1ccccc1)S(=O)(=O)c1cccc(C(=O)NCc2ccccc2CN2CCOCC2)c1 2.34%
COc1ccccc1-c1nnc(NC(=O)c2ccc3ncsc3c2)o1 -3.33%
COc1ccc(CN2CCNC(=O)C2CC(=O)N(C)Cc2ccccn2)cc1OC (configuration not stated) 2.19%
Cc1cc(/C=C2/NC(=O)NC2=O)c(C)n1-c1cccnc1 -4.95%

Tm shift relative to glycine control, active:
NC(=O)c1c(Nc2nc3c(F)cccc3s2)sc2c1CCCC2 10.8%
CCCCc1ccc(NC(=O)CN2C(=O)NC(Cc3ccccc3)C2=O)cc1 (configuration not stated) 38.2%
Oc1ccc(N=Cc2sc3ccccc3c2Cl)cc1 15.5%
COc1cc2ccccc2cc1C(=O)Nc1ccc(NC(=O)c2cccs2)cc1 28.6%
CN(CCC#N)c1ncnc2scc(-c3ccccc3)c12 10.9%
CSc1ccc(/C=N/NC(=O)c2cccc(Cl)c2)cc1 19.1%
COc1cc(OC)c(C(=O)Nc2ccccc2-c2ccccc2)cc1OC 11.5%
NS(=O)(=O)c1ccc(NC(=O)/C=C/c2ccccc2Cl)cc1 22.5%
S=C(Nc1ccccc1)Nc1ccc2ccccc2c1 12.3%
O=C(COC(=O)c1c2c(nc3ccccc13)/C(=C\c1cccs1)CCC2)Nc1ccccc1Cl 14.6%
CC(C)Sc1nnc([C@H](Cc2ccccc2)NC(=O)OC(C)(C)C)o1 32.2%
Cc1cccc(NC(=O)C(C)N2C(=O)C3C4CC(C(Br)C4Br)C3C2=O)c1 (configuration not stated) 13.7%
COc1cccc(CNC(=O)c2nnn(CC(=O)Nc3cc(C)ccc3C)c2N)c1 11.9%
COc1ccccc1-c1nnc2n1N=C(c1ccc(OC(F)F)c(OCC3CC3)c1)CS2 20.6%
Cc1ccc(NC(=O)NC(=O)CSc2nnc(-c3ccc(OC(F)F)cc3)n2N)c(C)c1 47.6%
CC(=O)Nc1ccc(S(=O)(=O)NC(C)C(=O)OCCOc2ccc(F)cc2)cc1 (configuration not stated) 22.1%
CCOc1ccc(NC(=O)c2ccc(NC(=O)CN3C(=O)C(=O)N(CC(C)C)C3=O)cc2)cc1 28.5%
COc1ccc(NC(=O)Nc2ccc3nc(C)c(C)nc3c2)cc1 19%
FC(F)(F)c1cccc(NC(=S)Nc2cccc(Cl)c2)c1 15.7%
